# Test results reported in PubChem BioAssay AID651871 (Sanford-Burnham Center for Chemical Genomics, 2012).
# Several values for one entry are separate records, joined by “and”; a condition that tells them apart may be missing. Identical values can stand only once.
# Tested on: HL-1
# Test: protection of cardiomyocytes from stress damage, SAR follow-up, cell-based, panel, H9c2 and HL-1, ATP luminescence, set 2 (AID 651871);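 further: cells exposed to stressor for 2 h before ATP readout; reference of the scale not given here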
# Conditions: H9c2/HL-1 cardiomyocytes, 2-deoxyglucose stress, with 2-deoxyglucose
# [1] = run 8, at 79 µM (top of the series)
SMILES,"activity (protection/inhibition) (run 8, at 19.8 µM (top of the series))",activity (protection/inhibition) [1] [%]
COc1ccc2c(c1OC)C(=O)N1c3ccccc3C(=O)N(Cc3cccc(Cl)c3Cl)C21 (centres undefined),51.9% and 34.6%,-9.25
CCOC(=O)c1cccc(NC(=O)CNC(=O)c2cc(-c3cc(OC)c(OC)c(OC)c3)nc3ccccc23)c1,,74.3
COc1ccc2nc(-c3cc(OC)c(OC)c(OC)c3)cc(C(=O)NCC(=O)Nc3ccc(C(C)=O)cc3)c2c1,,97.2
